A short description of test [1]: rapamycin-like changes in RPL19A-GFP expression – cell-based, S. cerevisiae, multiplex flow cytometry, primary screen (AID 1862; in the data active = percent of DMSO control GFP below about 86%;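 also: lower values mimic rapamycin by blocking the RPL19A rise seen in DMSO cells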). Conditions: S. cerevisiae RPL19A-GFP strain, flow cytometry fluorescence, 3 h; at 10 µM; stronger effect = lower value. On the technique in general: Flow cytometry measures light scatter and fluorescence of single cells or particles in a stream.
Test [2] is described as follows: TOR pathway GLN3 branch reporter MEP2-GFP changes – S. cerevisiae, multiplex flow cytometry, primary screen (AID 1867;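 active = GFP response, as percent of the DMSO control, above the screen-wide mean plus 3 SD, about 139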;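 also: median GFP channel fluorescence of barcode-gated MEP2-GFP cells measured by flow cytometry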). Conditions: S. cerevisiae MEP2-GFP strain, 3 h, at 10 µM, stronger effect = higher value, 100% means same as DMSO wells.
The nature of test [3]: TOR pathway RTG branch CIT2 reporter changes – S. cerevisiae, GFP fusion, multiplex flow cytometry, primary screen (AID 1870;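 active = percent response above a set limit, the screen-wide mean plus 3 SD, cut at about 130% in these data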;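 also: barcoded CIT2-GFP strain pooled with four other GFP strains with rapamycin as positive control; median GFP fluorescence per well over plate mean of DMSO wells so 100% = DMSO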). Conditions: S. cerevisiae CIT2-GFP expression, 3 h, at 10 µM, stronger effect = higher value.
Test [4] can be described thus: TOR pathway LAP4-GFP level changes – S. cerevisiae, multiplex flow cytometry, primary screen (AID 1873;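 active = GFP signal, as percent of the solvent control, above the screen mean plus 3 SD, about 149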). Conditions: S. cerevisiae LAP4-GFP expression, 3 h, at 10 µM, stronger effect = higher value.
Test [5] is described as follows: yeast AGP1-GFP level changes, GLN3 branch – cell-based, multiplex flow cytometry, S. cerevisiae, primary screen (AID 1887;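 active = GFP signal above the screen-wide mean plus 3 SD, that is over about 124.5% of the solvent control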;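 also: AGP1-GFP fusion strain of S. cerevisiae within a five-strain barcoded multiplex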). Conditions: 3 h, at 10 µM, stronger effect = higher value.
Test [6] in a line: reduced mouse 2C T cell binding to pMHC/ICAM-1 vesicles – MLPCN validation set, flow cytometry, LFA-1/ICAM-1 modulator project, pilot screen (AID 2523;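 active = response below a set limit, under 55% cells CD8-positive and vesicle-bound, and CD8 cells' 90th-percentile brightness under 279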;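 as to vesicle binding response: mean PE anti-B7-1 fluorescence of CD8+ cells relative to row control; 100% = QL9-loaded vesicles with DMSO vehicle in the same plate row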). As to conditions: 2C mouse CD8+ T cells, at 7 µM, stronger effect = lower value; double positive events: measured here: CD8+/vesicle+ event percentage.
For test [7], the target named is Integrin beta-1 (Homo sapiens) + Integrin alpha-4 (Homo sapiens) (UniProt P13612+P05556). The test can be described thus: alpha4beta1 integrin LIBS antibody binding reduction – U937 cells, HUTS-21 mAb, flow cytometry, validation set, VLA-4 allosteric modulator project, pilot screen (AID 2674;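 active = inhibition above 50%, about 3 SD of the validation set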;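 also: antibody binding induced by the VLA-4 ligand LDV present at three times its Kd; 0% = LDV ligand with antibody and no compound and 100% = antibody without LDV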). As to conditions: HUTS-21 LIBS mAb binding, at 6.7 µM, stronger effect = higher value, binding induced by LDV ligand.

Test [8] in a line: calorie-restriction mimetic ROS inhibitors, yeast – validation compound set, pilot screen (AID 2706;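 active = superoxide response below 65% of plate, a cut near 3 SD across the whole screen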;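 also: yeast exposed to compound for one week at 30 degrees C before staining; 100% = mean of all compound wells on the same plate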). As to conditions: S. cerevisiae aging, superoxide DHE fluorescence; at 10 µM; stronger effect = lower value.
Test [9] concerns the target Beta-adrenergic receptor kinase 1 (Homo sapiens) (UniProt P25098). The test can be described thus: GRK2 binders displacing RNA aptamer, biochemical, validation, human GRK2, bead flow cytometry (AID 488806;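 active = aptamer binding inhibition above 30%, about 3 SD of noise from non-fluorescent compounds; inactive = inhibition at or below 30%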). Conditions: bead-bound GRK2, FAM-aptamer displacement, at 10 µM, stronger effect = higher value.
Test [10] addresses Beta-2 adrenergic receptor (Homo sapiens) (UniProt P07550). The test can be described thus: agonist-induced loss of surface beta2AR – cell-based, FAP fluorogen, flow cytometry, validation set, pilot screen (AID 504459;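 active = percent response above 42, roughly 3 SD of non-fluorescent test compounds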;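 also: agonist-driven loss of surface beta2AR via internalization measured by FAP dye flow cytometry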). As to conditions: Am2.2-beta2AR cells, at 10 µM, stronger effect = higher value.
For test [11], the target named is AP-2 complex subunit beta (Homo sapiens) (UniProt P63010). The test can be described thus: beta-arrestin/AP2 interaction blockers – biochemical, validation set, GST-AP2 beads, flow cytometry, pilot screen (AID 504541;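 active = inhibition above 54%, about 3 SD of non-fluorescent compounds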;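 also: AP2 carries R879A mutation and is captured from E. coli lysate; bead-bound FITC arrestin peptide fluorescence measuring arrestin peptide binding to AP2; 0% = DMSO wells and 100% = excess unlabeled arrestin peptide control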). Conditions: FITC arrestin peptide, at 10 µM, stronger effect = higher value, AP2 beta2 appendage fragment, R879A mutant.
The nature of test [12]: cytosolic pH regulators acting via V-ATPase – S. cerevisiae, pHLuorin, HTS validation (AID 504600; in the data active = response above about 15%;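 also: plate controls were DMSO for no effect and reference compound for full effect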). As to conditions: V-ATPase proton transport, at 10 µM, stronger effect = higher value.
Test [13] deals with anti-desmoglein-3 scFv antibody binding to human DSG3. The test is described as follows: blockers of pathogenic pemphigus antibody–desmoglein-3 binding – biochemical, validation compound set, bead-based, flow cytometry, pilot screen (AID 588368).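 Also: signal is the median channel fluorescence of bead-bound GFP antibody.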 Conditions: Protein G beads, DSG3-Fc, scFv-GFP binding, at 10 µM, stronger effect = lower value.
Test [14] can be described thus: Nile Red efflux blockade in pump-expressing yeast – validation compound set, multiplex, phenotypic, pilot screen (AID 588506;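 active = efflux inhibition above 0.42, the validation set average plus 4 SD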;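 also: Nile Red retained in cells so higher fluorescence means more efflux inhibition; 0 = negative control wells and 1 = enniatin B 25 µM full block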). Conditions: S. cerevisiae pump-expressing triplex, Nile Red efflux flow cytometry; at 10 µM; stronger effect = higher value; the pumps come from Candida albicans.
Test [15] deals with ATP-binding cassette sub-family B member 6 (Homo sapiens) (UniProt Q9NP58). The test can be described thus: blockers of ABCB6-driven porphyrin uptake – K562-ABCB6 cells, flow cytometry, validation set, pilot screen (AID 588550;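 active = inhibition above the screen-wide mean plus 3 SD, about 51%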;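 also: 0% = DMSO wells and 100% = benzethonium chloride 70 µM positive control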). Conditions: K562-ABCB6 porphyrin accumulation, 1 h, at 10 µM, stronger effect = higher value.
The nature of test [16]: AML differentiation inducers, ER-HoxA9 marrow cells – cell-based, GFP/MAC1 double positive, flow cytometry, validation set, primary screen (AID 588685;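 active = differentiation response of at least 50%, scaled between solvent and reference control, from cells with both markers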;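 also: compound exposure lasts four days before antibody staining and flow analysis; 0% = DMSO wells and 100% = 5 µM fulvestrant positive control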). Conditions: stronger effect = higher value, normalized: vehicle 0, fulvestrant 100.

As usually defined, the inhibition is the drop in the measured response relative to a control, in per cent.

Records with an inconclusive call do not appear. Calls of active or inactive are those of the source.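 The calls were made as follows, unless noted: active = binding below the plate cutoff, the plate median minus 3 SD, with a reading above zero; inconclusive = below the plate cutoff but reading exactly zero; inactive = the rest.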

Sequence of ATP-binding cassette sub-family B member 6 (Homo sapiens) (Q9NP58 whole entry, looked up): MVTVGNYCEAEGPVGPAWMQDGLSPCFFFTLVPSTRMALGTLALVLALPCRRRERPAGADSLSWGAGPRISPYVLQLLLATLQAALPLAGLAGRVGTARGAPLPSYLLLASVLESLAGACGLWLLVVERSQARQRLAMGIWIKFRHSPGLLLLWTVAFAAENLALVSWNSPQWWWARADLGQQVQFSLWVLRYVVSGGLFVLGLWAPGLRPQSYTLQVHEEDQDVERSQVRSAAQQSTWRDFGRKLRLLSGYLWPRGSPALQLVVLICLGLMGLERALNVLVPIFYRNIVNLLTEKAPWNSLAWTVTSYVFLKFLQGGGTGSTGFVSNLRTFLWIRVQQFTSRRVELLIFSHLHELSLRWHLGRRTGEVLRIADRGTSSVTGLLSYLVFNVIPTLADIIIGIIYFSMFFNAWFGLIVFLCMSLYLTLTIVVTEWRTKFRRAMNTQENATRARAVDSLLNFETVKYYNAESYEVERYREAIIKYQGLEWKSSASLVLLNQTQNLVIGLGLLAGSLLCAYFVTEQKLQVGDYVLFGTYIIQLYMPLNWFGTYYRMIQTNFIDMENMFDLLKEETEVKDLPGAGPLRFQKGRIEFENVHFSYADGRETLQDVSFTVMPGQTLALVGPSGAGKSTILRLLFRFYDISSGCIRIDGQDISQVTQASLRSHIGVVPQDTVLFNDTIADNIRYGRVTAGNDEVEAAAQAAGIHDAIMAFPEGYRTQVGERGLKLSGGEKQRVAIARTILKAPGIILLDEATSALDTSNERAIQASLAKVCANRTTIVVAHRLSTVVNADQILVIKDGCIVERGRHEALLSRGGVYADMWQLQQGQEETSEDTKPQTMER
Sequence of Beta-2 adrenergic receptor (Homo sapiens) (P07550 whole entry, looked up): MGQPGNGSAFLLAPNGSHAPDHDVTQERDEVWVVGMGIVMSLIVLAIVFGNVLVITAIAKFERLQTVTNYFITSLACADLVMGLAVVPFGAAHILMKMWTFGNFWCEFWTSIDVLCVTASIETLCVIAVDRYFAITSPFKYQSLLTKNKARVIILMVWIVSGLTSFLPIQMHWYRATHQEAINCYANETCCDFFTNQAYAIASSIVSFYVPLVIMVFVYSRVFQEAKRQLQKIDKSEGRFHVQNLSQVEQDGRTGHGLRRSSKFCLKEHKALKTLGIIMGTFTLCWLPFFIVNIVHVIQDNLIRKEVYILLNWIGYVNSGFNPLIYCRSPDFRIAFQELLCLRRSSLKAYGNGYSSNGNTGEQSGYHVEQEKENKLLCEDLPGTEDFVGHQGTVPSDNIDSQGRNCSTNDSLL
Sequence of AP-2 complex subunit beta (Homo sapiens) (P63010 whole entry, looked up, the tested form may be a part, one chain of several): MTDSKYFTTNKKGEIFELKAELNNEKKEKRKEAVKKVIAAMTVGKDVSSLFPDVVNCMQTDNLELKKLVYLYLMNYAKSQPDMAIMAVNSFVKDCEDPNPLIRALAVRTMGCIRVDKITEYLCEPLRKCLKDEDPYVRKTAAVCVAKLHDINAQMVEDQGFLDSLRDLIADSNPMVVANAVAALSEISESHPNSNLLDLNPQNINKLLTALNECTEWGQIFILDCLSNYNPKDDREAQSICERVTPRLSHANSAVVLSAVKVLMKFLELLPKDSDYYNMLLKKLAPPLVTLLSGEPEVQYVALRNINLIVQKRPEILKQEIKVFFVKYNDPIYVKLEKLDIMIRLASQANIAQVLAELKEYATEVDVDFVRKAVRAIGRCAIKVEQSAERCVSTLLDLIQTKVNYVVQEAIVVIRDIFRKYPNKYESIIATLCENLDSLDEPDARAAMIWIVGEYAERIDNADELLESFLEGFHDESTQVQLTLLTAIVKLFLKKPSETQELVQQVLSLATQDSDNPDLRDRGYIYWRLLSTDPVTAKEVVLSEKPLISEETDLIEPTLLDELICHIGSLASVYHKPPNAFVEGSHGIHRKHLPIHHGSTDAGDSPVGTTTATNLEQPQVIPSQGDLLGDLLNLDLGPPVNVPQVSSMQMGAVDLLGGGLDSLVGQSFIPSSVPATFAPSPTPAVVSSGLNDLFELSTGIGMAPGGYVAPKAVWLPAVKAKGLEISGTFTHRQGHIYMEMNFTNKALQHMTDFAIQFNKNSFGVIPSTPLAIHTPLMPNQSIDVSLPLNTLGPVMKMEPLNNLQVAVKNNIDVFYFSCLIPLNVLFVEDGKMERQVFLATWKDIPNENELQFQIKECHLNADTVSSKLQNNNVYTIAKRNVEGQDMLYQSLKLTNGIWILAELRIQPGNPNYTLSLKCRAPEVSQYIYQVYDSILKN
Sequence of Beta-adrenergic receptor kinase 1 (Homo sapiens) (P25098 whole entry, looked up): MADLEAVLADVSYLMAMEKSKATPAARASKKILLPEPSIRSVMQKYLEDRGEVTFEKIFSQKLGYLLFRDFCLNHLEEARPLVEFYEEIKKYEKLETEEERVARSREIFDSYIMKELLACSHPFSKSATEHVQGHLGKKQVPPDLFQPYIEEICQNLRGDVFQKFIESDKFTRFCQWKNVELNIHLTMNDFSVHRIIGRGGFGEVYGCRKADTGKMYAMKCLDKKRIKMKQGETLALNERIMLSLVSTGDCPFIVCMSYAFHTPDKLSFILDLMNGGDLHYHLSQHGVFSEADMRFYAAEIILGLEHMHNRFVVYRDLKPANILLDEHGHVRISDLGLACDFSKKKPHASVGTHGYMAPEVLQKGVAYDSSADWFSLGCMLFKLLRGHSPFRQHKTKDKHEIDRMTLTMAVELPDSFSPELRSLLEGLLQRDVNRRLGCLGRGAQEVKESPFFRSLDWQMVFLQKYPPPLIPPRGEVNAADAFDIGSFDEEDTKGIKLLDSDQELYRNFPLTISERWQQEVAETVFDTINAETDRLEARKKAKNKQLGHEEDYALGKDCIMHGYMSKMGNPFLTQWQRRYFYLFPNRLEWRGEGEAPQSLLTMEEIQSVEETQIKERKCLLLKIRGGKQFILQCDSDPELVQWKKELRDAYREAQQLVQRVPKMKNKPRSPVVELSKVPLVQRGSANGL
Sequence of Integrin beta-1 (Homo sapiens) + Integrin alpha-4 (Homo sapiens) (P05556 whole entry, looked up): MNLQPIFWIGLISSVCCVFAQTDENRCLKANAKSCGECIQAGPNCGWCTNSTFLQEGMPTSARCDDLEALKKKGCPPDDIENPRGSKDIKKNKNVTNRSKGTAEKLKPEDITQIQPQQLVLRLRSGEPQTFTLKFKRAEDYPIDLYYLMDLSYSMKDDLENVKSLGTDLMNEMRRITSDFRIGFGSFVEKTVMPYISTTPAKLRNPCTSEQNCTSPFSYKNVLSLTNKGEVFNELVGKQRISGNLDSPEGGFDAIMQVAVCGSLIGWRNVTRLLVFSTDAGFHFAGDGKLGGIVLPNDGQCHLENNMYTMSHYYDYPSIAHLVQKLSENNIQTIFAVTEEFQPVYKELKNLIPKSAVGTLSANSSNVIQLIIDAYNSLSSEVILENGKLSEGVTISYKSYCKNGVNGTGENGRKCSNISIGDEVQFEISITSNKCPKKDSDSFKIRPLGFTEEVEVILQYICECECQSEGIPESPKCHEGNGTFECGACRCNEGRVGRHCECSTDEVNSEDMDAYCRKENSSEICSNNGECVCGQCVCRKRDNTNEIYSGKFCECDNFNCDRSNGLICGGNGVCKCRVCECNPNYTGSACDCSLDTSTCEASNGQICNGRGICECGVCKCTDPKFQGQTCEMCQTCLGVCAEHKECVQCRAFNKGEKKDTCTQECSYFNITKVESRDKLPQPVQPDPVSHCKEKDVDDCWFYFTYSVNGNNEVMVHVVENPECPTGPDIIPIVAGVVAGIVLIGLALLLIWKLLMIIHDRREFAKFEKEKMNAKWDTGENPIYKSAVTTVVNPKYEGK
Sequence of Integrin beta-1 (Homo sapiens) + Integrin alpha-4 (Homo sapiens) (P13612 whole entry, looked up): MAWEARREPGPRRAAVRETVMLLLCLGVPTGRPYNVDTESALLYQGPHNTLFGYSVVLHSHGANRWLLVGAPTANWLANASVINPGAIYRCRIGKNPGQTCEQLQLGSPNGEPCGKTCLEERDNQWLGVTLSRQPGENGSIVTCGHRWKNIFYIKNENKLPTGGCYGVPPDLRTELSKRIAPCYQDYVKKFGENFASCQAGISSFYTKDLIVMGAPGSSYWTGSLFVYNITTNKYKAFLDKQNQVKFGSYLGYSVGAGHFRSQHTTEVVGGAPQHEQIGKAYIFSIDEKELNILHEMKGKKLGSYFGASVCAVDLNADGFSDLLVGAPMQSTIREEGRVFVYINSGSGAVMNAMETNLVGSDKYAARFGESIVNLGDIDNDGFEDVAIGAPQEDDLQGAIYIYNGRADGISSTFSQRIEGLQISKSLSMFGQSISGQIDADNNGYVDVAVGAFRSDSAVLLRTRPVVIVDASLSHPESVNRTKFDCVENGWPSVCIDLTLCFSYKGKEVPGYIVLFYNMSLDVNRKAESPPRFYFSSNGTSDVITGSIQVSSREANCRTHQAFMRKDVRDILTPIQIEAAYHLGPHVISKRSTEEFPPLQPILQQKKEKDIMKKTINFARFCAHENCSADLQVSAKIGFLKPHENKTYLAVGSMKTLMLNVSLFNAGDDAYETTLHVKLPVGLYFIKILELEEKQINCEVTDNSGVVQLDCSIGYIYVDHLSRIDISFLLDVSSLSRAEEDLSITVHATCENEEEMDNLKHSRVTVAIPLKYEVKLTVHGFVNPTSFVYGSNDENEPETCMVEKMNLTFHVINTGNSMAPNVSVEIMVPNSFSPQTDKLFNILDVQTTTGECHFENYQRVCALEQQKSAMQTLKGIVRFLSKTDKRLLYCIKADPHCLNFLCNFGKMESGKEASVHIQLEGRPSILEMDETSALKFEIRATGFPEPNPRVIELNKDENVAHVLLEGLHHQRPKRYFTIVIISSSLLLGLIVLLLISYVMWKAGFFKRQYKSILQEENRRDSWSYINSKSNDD

Regarding `O=C(c1ccco1)N(CCC(c1ccccc1)c1ccco1)Cc1ccco1` (stereo not given), the percent of DMSO control GFP in test [1] is 103% (inactive). The GFP response vs DMSO in test [2] was 95.2% (inactive); in test [4], 99.9% (inactive). In test [3], the percent response of DMSO control is 106% (inactive). For the same molecule, the GFP response, % of DMSO in [5] was 104% (inactive). The double positive events in test [6] turned out to be 80%. Further, the vesicle binding response in [6] is 8050% (inactive). Besides, the inhibition in [7] was -1.79% (inactive); in test [11] it was 3.27% (inactive); in [15], -3% (inactive). Further, the superoxide response (% of plate) in test [8] is 104% (inactive). Besides, in test [9], the aptamer binding inhibition is 5% (inactive). The response in test [10] was 6.76% (inactive); in test [12] it was -0.61% (inactive). The binding (% of control) in test [13] is 99.7% (inactive). The efflux inhibition (fraction of control) in [14] is 0.15 (inactive). The differentiation response in test [16] is -13.6% (inactive).

For `C[N+](C)(C)CCOP(=O)([O-])OC[C@H](O)CO`, the percent of DMSO control GFP in [1] was 103% (inactive). Further, the GFP response vs DMSO in test [2] is 103% (inactive); in test [4], 108% (inactive). The percent response of DMSO control in [3] is 105% (inactive). Moreover, the GFP response, % of DMSO in test [5] is 114% (inactive). This molecule registered a double positive events in [6] of 60.1%. In test [6], the vesicle binding response was 133% (inactive). The inhibition in [7] was -3.77% (inactive); in test [11], -6.21% (inactive); in [15] it was 22% (inactive). The superoxide response (% of plate) in test [8] is 94.8% (inactive). Further, the aptamer binding inhibition in [9] was 1% (inactive). Further, the response in test [10] was 2.22% (inactive); in [12] it was 0.86% (inactive). For the same molecule, in test [13], the binding (% of control) was 102% (inactive). Also, in test [14], the efflux inhibition (fraction of control) was 0.25 (inactive). The differentiation response in test [16] is -6.03% (inactive).

On to `Nc1ccn([C@@H]2O[C@H](CO)[C@@H](O)[C@@H]2O)c(=O)n1`, for which, in test [1], the percent of DMSO control GFP was 101% (inactive). Besides, the GFP response vs DMSO in test [2] was 106% (inactive); in test [4] it was 114% (inactive). Also, in test [3], the percent response of DMSO control was 109% (inactive). Further, the GFP response, % of DMSO in test [5] was 111% (inactive). Further, the double positive events in test [6] was 64.5%. Further, in [6], the vesicle binding response is 201% (inactive). In addition, the inhibition in test [7] was 8.29% (inactive); in test [11], 10.5% (inactive); in [15], -10% (inactive). For the same molecule, the superoxide response (% of plate) in test [8] was 108% (inactive). For the same molecule, the aptamer binding inhibition in [9] was 0% (inactive). In addition, the response in [10] was -9.36% (inactive); in [12], -2.75% (inactive). In addition, in [13], the binding (% of control) is 99.4% (inactive). The efflux inhibition (fraction of control) in [14] is -0.08 (inactive). In [16], the differentiation response was -11.9% (inactive).

On to `Cc1ccsc1C1NC(=O)c2ccccc2N1` (stereo not given), for which, in test [1], the percent of DMSO control GFP is 103% (inactive). Also, the GFP response vs DMSO in test [2] was 95.2% (inactive); in [4] it was 93.1% (inactive). Also, the percent response of DMSO control in test [3] is 94.8% (inactive). The GFP response, % of DMSO in test [5] is 93.8% (inactive). The same molecule had a double positive events in [6] of 59.5%. For the same molecule, in test [6], the vesicle binding response is 266% (inactive). Besides, the inhibition is 0.94% (inactive) in test [7], -5.8% (inactive) in test [11] and 6% (inactive) in test [15]. In addition, in test [8], the superoxide response (% of plate) is 102% (inactive). Further, the aptamer binding inhibition in test [9] is 1% (inactive). Also, the response was -6.32% (inactive) in [10] and -1.97% (inactive) in test [12]. Further, in test [13], the binding (% of control) was 97.6% (inactive). In addition, the efflux inhibition (fraction of control) in test [14] was -0.28 (inactive). For the same molecule, in test [16], the differentiation response was -15.2% (inactive).

Turning to `CC(C)C1CC(CCNCc2ccc(N(C)C)cc2)(c2ccccc2)CCO1` (stereo not given), in test [1], the percent of DMSO control GFP was 95.2% (inactive). Also, the GFP response vs DMSO in test [2] is 105% (inactive); in test [4] it was 76.5% (inactive). The percent response of DMSO control in [3] was 118% (inactive). Besides, the GFP response, % of DMSO in test [5] was 87.7% (inactive). This molecule also yielded a double positive events in test [6] of 58.6%. In test [6], the vesicle binding response was 200% (inactive). Also, the inhibition in test [7] was 9.37% (inactive); in [11] it was -7.09% (inactive); in test [15], 8% (inactive). Further, the superoxide response (% of plate) in test [8] is 112% (inactive). In test [9], the aptamer binding inhibition is -4% (inactive). Moreover, the response in test [10] is 3.92% (inactive); in test [12], 0.42% (inactive). The binding (% of control) in test [13] is 111% (inactive). In addition, the efflux inhibition (fraction of control) in test [14] is -0.09 (inactive). For the same molecule, the differentiation response in test [16] was -1.64% (inactive).

For the origin of these results see PubChem BioAssay.
